From PubChem BioAssay
Hits are enriched below; roughly 4% of the tested compounds scored in any of these assays.
TRPM1 prom inh: inhibitors of MITF-dependent TRPM1 promoter reporter, primary screen, cell-based, SK-MEL-5, single point, luciferase | SK-MEL-5 TRPM1 promoter luciferase, 24 h | inhibition, % at 12.5 µM | 0.83% of 330,000 active;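 active = mean inhibition across replicates of 60% or more, whatever share of single replicates reaches that level; inconclusive = some that reach 60%, reason not given; inactive = mean inhibition across replicates below 60%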
EBV LMP1 NFkB: EBV LMP1-driven NF-kappaB luciferase reporter inhibitors, primary screen, cell-based, luminescence, single point | LMP1-induced NF-kappaB luciferase reporter cells | inhibition, % at 12.5 µM | 0.69% of 350,000 active | AID 504558, 2011; in the data active = inhibition above about 41%; inconclusive = no clear call, values can overlap the other calls
esBAF inh: Bmi1 luciferase reporter increase in mESCs, primary screen, esBAF inhibitor project, mouse ES cells, Bmi1 luciferase knock-in, single point; 24 h; 100% = twice the neutral-well signal; reporter increase, % at 12.5 µM; 2% of 350,000 active; AID 602393, 2012; in the data active = activation above about 40%; inconclusive = no clear call, values can overlap the other calls;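 note: a rise in the Bmi1 reporter signal indicates esBAF inhibition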
Statin myotox sup: suppressors of statin myotoxicity in C2C12 myotubes, primary screen, cell-based, single point, plate reader; C2C12 myotubes + simvastatin, ATP luminescence, 48 h; scaled: DMSO 0, geranylgeraniol control 100; rescue of ATP level, % at 7.49 µM; 0.78% of 330,000 active; AID 602340, 2012;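 active = mean ATP rescue above about 67%, or every replicate alone reaching that limit, limit read from the data, passing the limit was not always enough; inconclusive = no clear call, values can overlap the other calls; inactive = mean under the limit and some replicate under it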;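 note: myotubes were challenged with 10 µM simvastatin during compound exposure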
MITF TRPM1 HTS: activators of MITF-driven TRPM1 promoter reporter, primary screen, cell-based, SK-MEL-5, luciferase, single point | SK-MEL-5 TRPM1-promoter luciferase, 24 h; % of positive control, neutral wells = 0 | activation, % at 12.5 µM | 0.75% of 300,000 active;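 active = mean activation of at least 80% with every replicate also reaching 80%; inconclusive = mean reaches 80% but some replicate falls short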
Wnt act: Wnt/beta-catenin pathway activators, primary screen, cell-based, plate reader, single point | Wnt/beta-catenin reporter cell assay, activator | 1.2% of 300,000 active | activation, % at 9.35 µM | AID 743398, 2014; in the data active = activation above about 30%, passing the limit was not always enough; inconclusive = no clear call, values can overlap the other calls
Large screens that a line does not name were inactive.

CC(C)(C)c1ccc(-c2nnc(NC(=O)c3ccccc3)s2)cc1	esBAF inh 49 (no result: Wnt act)
O=C(O)CC1=C(Nc2ccccc2)C(=O)N(c2ccccc2)C1c1ccc(Br)cc1 (stereo not given)	Wnt act 36 (no result: esBAF inh, Statin myotox sup)
N#Cc1sc2nccc(Nc3ccccc3)c2c1N	none (no result: TRPM1 prom inh, EBV LMP1 NFkB, esBAF inh, Statin myotox sup, MITF TRPM1 HTS)
Cc1cccc2nc(CSc3ccc(Cl)cc3)cn12	esBAF inh 76, MITF TRPM1 HTS 101
CCCN(CC(=O)Nc1ccccc1C)C(=O)CCl	TRPM1 prom inh 63, EBV LMP1 NFkB 72
Nc1ncnc2nc(SCc3ccccc3)[nH]c12	Statin myotox sup 98.8 (no result: Wnt act)
c1cnc2nc3c4ccccc4c4ccccc4c3nc2c1	none
CC(=O)NC[C@H]1[C@H](c2ccc(C3=CCCC3)cc2)[C@@H](CO)N1C(=O)NC(C)C	none (no result: TRPM1 prom inh, EBV LMP1 NFkB, MITF TRPM1 HTS, Wnt act)
Cc1cc(C)c[n+](C2=C([O-])c3ccccc3C(=O)/C2=N\S(=O)(=O)c2cccs2)c1	TRPM1 prom inh 105 (no result: esBAF inh, Statin myotox sup)
O=C(NC1CCCCCC1)c1c(O)c2ccccc2[nH]c1=O	esBAF inh 46, MITF TRPM1 HTS 99 (no result: Wnt act)
Cc1ccc(NC(=O)Cc2nnc(SCC(=O)NC3CCCC3)n2C)cc1C	EBV LMP1 NFkB 45.3
c1csc(-c2nnc(Cc3cccc4ccccc34)o2)c1	none
Cc1ccc(NC(=O)C/C(N)=N/OC(=O)Nc2cccc(C)c2)cc1	none
CC(=O)c1ccc(OCc2cc(C(=O)N3CCCCCCC3)no2)cc1	none
CC1CCC(=C(C#N)c2nc(-c3cc4ccccc4oc3=O)cs2)CC1 (stereo not given)	MITF TRPM1 HTS 88 (no result: Wnt act)
C(=N\Nc1nc2ccccc2[nH]1)/c1ccc2c(c1)OCO2	MITF TRPM1 HTS 116 (no result: esBAF inh, Statin myotox sup)
CCOc1ccc2c(=O)c(Oc3ccccc3OCC)coc2c1	esBAF inh 64
Nc1c(-c2ccccc2)nc(Cl)nc1-c1ccccc1	none (no result: MITF TRPM1 HTS)
CCOc1ccc(OCC(=O)N(CCC2=CCCCC2)c2c(N)n(Cc3ccccc3)c(=O)[nH]c2=O)cc1	TRPM1 prom inh 77
COc1cccc2oc3ccc(C#Cc4ccccn4)cc3c(=O)c12	Wnt act 40
CN(Cc1ccccc1)S(=O)(=O)c1cc2c3c(c1)CCN3C(=O)CC2	none
CCCCCCOc1ccc(OCC(O)CN2C(=O)NC(C)(C)C2=O)cc1 (stereo not given)	esBAF inh 46
COc1ccc2ccccc2c1/C=N/Nc1ccc(Cl)c(C(=O)O)c1	none
COc1ccc2cc3cc(C(=O)N(C)C4CCCCC4)oc3nc2c1	esBAF inh 51
CC(=O)Nc1ccc2c(c1)nc1n2CCOC1	none (no result: Wnt act)
Cn1nnnc1Sc1ncnc2scc(-c3ccccc3Cl)c12	none
COc1ccc(N/N=C/c2c(C(=O)O)ccc3ccccc23)cc1	EBV LMP1 NFkB 69 (no result: TRPM1 prom inh)
CCOC(=O)C1CCCN(C(=O)Cc2c(F)cccc2Cl)C1 (stereo not given)	none
Cn1nnnc1SCC(=O)N1N=C(c2cccs2)CC1c1cccs1 (stereo not given)	none
C=CCn1c(C)cc(C(=O)COC(=O)c2cncc(Br)c2)c1C	MITF TRPM1 HTS 93
CN(C)CCCNc1nc2cc(-c3cnn(Cc4ccccc4)c3)sc2c(=O)n1C	none (no result: TRPM1 prom inh, EBV LMP1 NFkB, MITF TRPM1 HTS)
CCN(CC(=O)Nc1c(F)cccc1F)C(=O)C1CCN(C(=O)c2ccc(F)cc2)CC1	none
O=C(O)C1(c2ccccc2)CCN(S(=O)(=O)c2ccc(Br)cc2)CC1	none
O=C(COC(=O)c1ccccc1F)Nc1ccc2c(c1)OCCO2	Wnt act 40.7
CC(=O)c1ccc(OCc2cc(C(=O)N3CCN(C4CCCC4)C(=O)C3)no2)cc1	none
O=C(Nc1ccc(Oc2c(F)c(F)c(F)c(F)c2F)cc1)OC1CCN2Cc3ccccc3N=C12 (stereo not given)	TRPM1 prom inh 62 (no result: Statin myotox sup, MITF TRPM1 HTS)
CCCCSC1=N/C(=C/c2ccsc2)C(=O)N1c1ccccc1	none (no result: esBAF inh, Statin myotox sup)
c1ccc2sc(Nc3nc4cc5c(cc4s3)OCO5)nc2c1	esBAF inh 69 (no result: Wnt act)
O=C(O)CCCNS(=O)(=O)c1ccc2ccccc2c1	none (no result: MITF TRPM1 HTS)
COc1ccccc1/C=N/NC(=O)C(=O)N1CCN(c2ccccc2OC)CC1	none (no result: esBAF inh, Statin myotox sup)
Cc1ccc2oc3c(c(=O)c2c1)C(c1cccc(O)c1)N(c1ccccn1)C3=O (stereo not given)	none
CCn1c(CNC(C)=O)nnc1SCC(=O)c1ccc(Br)cc1	none (no result: Wnt act)
CC(=O)OCCN1c2ccccc2Sc2cnccc21	none (no result: TRPM1 prom inh, MITF TRPM1 HTS)
Cc1csc(SC(C)C(=O)Nc2ccc(F)cc2Cl)n1 (stereo not given)	none
Cn1c(NCc2ccc(Cl)cc2)nc2ccccc21	esBAF inh 71.3
COc1ccc(C(=O)Nc2ccc3[nH]ncc3c2)cc1	none (no result: MITF TRPM1 HTS)
CO[C@H]1CN(C)C(=O)c2ccc(NC(=O)c3ccc(Oc4ccccc4)cc3)cc2OC[C@H](C)NC[C@@H]1C	none (no result: TRPM1 prom inh, EBV LMP1 NFkB, MITF TRPM1 HTS, Wnt act)
C[C@@H]1CCCCO[C@@H](CN(C)C(=O)CCC(F)(F)F)[C@H](C)CN([C@H](C)CO)C(=O)c2cc(NS(C)(=O)=O)ccc2O1	none (no result: TRPM1 prom inh, EBV LMP1 NFkB, MITF TRPM1 HTS, Wnt act)
Cc1ccc(C(C#N)c2ccc(Cl)nn2)cc1 (stereo not given)	none (no result: esBAF inh, Statin myotox sup)
CCOC(=O)C1CCN(CCC(=O)Nc2ccc(C)c(C)c2)CC1	Wnt act 46 (no result: esBAF inh, Statin myotox sup)
Cc1ccc(C2c3sc(=O)[nH]c3SC3C4CC(C5C(=O)N(C(C)C(=O)O)C(=O)C45)C23)cc1 (stereo not given)	none (no result: esBAF inh, Statin myotox sup)
Cc1cccc(OCCSCc2nc3ccccc3[nH]2)c1	Statin myotox sup 80.6
COc1ccc(NC(=S)N2CCC(N(C)CC3CCCO3)CC2)cc1 (stereo not given)	none (no result: esBAF inh, Statin myotox sup)
CC(NC(=O)c1ccco1)C(=O)Nc1nccs1 (stereo not given)	none
COc1cccc(C(=O)NC2CCCC2)c1	none
C=CCC(Nc1ccccc1)C12C=CC(O1)C(C(=O)OC)=C2C(=O)OC (stereo not given)	TRPM1 prom inh 80 (no result: Wnt act)
COc1ccccc1-c1noc(-c2ccncc2)n1	esBAF inh 45.8, Statin myotox sup 112.0
CCCC(=O)Nc1ccc(Br)cn1	none (no result: Wnt act)
COC(=O)C1=CO[C@@H](C)[C@H]2CN3CCc4c([nH]c5ccccc45)[C@@H]3C[C@H]12	EBV LMP1 NFkB 78
O=C(c1ccccn1)N1CC[C@@H]2[C@H](CO)Nc3ccc(-c4cccc(F)c4)cc3[C@@H]21	none (no result: TRPM1 prom inh, EBV LMP1 NFkB, MITF TRPM1 HTS, Wnt act)
Cc1c(C(=O)N2CCOCC2)oc2ccc(S(=O)(=O)N3CCCC3)cc12	Statin myotox sup 121.0
Cc1noc(C)c1C(=O)OCC(=O)NC(=O)c1ccc(C(C)(C)C)cc1	none (no result: TRPM1 prom inh, MITF TRPM1 HTS)
Cc1ccc(-n2nnc(-c3ccnc4ccccc34)n2)cc1	esBAF inh 69, MITF TRPM1 HTS 94, Wnt act 40
O=C(NC(=S)Nc1ccccc1)c1cccs1	esBAF inh 78, MITF TRPM1 HTS 101
Cn1c(=O)c(C(=O)NCc2ccccc2)c(O)c2ccccc21	esBAF inh 45 (no result: MITF TRPM1 HTS)
CC(=O)c1sc(N/N=C/c2cccc(O)c2)nc1C	esBAF inh 63, MITF TRPM1 HTS 93
O=C1CC(c2ccccc2)=Nc2ccccc2N1	none
